Results reported in PubChem BioAssay.
Calls of active or inactive are those of the source.

How the values were obtained:
[1] = anti-His antibody binders, primary screen, artefact control for SMM control protein annotation, biochemical, small-molecule microarray, 635 nm fluorescence (AID 1128); settings: anti-His Alexa647 antibody binding, higher = more signal;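 also: score merges feature fluorescence with signal-to-noise for each printed compound spot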
[2] = tested on: Human papillomavirus type 1a E7 protein (residues 1-88); assay: HPV1a E7 small-molecule binders, primary screen, biochemical, small-molecule microarray, residues 1-88, 635 nm (AID 1129); settings: small-molecule microarray binding, fluorescence 635 nm; higher = more signal
[3] = target: Focal adhesion kinase 1 (Homo sapiens) (UniProt Q05397); assay: small-molecule microarray binders of FAK, primary screen, biochemical, 635/667 nm fluorescence, BSA, DTT (AID 1130); settings: PTK2 binding, 635 nm fluorescence, higher = more signal;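 also: composite of spot emission at 667 nm and signal to noise over triplicate slides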
[4] = tested on: Fibrinogen (Alexa647-labelled); assay: fibrinogen binders on compound microarrays, profiling panel, artefact control for SMM control-protein annotation, biochemical, small-molecule microarray, 635/667 nm fluorescence (AID 1131); settings: fibrinogen-A647 binding fluorescence, higher = more signal;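 also: z-score merges 667 nm fluorescence with per-spot signal-to-noise over triplicate slides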
[5] = target: Follistatin (Homo sapiens) (UniProt P19883); assay: follistatin binders on small-molecule microarrays, primary screen, biochemical, small-molecule microarray, 635/667 nm fluorescence (AID 1132); settings: FST binding, 635 nm fluorescence, higher = more signal
[6] = target: Fibroblast growth factor 2 (Homo sapiens) (UniProt P09038); assay: FGF2 binders on small-molecule microarrays, primary screen, biochemical, small-molecule microarray, 635/667 nm fluorescence (AID 1133); settings: small-molecule microarray binding, FGF2, fluorescence 635/667; higher = more signal
[7] = mitochondrial membrane potential change in A549 cells, profiling panel, cell-based, JC-1 fluorescence, basal, 24 h, 100 nL (AID 1138); settings: higher = more signal;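 also: A549 lung adenocarcinoma cells under basal conditions with no added stimulus; test concentration not given here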
[8] = tested on: Lefty1; assay: Lefty1 binders on small-molecule microarrays, primary screen, biochemical, small-molecule microarray, 635/667 nm fluorescence (AID 1139); settings: small-molecule microarray binding, fluorescence 635/667; higher = more signal
[9] = tested on: wheat germ agglutinin (Triticum aestivum), Alexa647-labelled; assay: wheat germ agglutinin binders on compound microarrays, profiling panel, artefact control for SMM control-protein annotation, biochemical, small-molecule microarray, 635/667 nm fluorescence (AID 1140); settings: WGA-A647 binding, 635 nm fluorescence, higher = more signal;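 also: score merges 667 nm feature emission with signal to noise over triplicate slides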
[10] = target: Luciferin 4-monooxygenase (Photinus pyralis) (UniProt P08659); assay: firefly luciferase enzyme inhibitors, primary screen, biochemical, luminescence, purified enzyme, 2006 set (AID 1141); settings: SteadyGlo luminescence, 30 min, higher = more signal, called active from +8 up or from −8 down;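 also: cell-free assay with purified firefly luciferase at 100 ng per well in PBS; test concentration not given here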
Luciferin 4-monooxygenase (Photinus pyralis), sequence (P08659 whole entry, looked up): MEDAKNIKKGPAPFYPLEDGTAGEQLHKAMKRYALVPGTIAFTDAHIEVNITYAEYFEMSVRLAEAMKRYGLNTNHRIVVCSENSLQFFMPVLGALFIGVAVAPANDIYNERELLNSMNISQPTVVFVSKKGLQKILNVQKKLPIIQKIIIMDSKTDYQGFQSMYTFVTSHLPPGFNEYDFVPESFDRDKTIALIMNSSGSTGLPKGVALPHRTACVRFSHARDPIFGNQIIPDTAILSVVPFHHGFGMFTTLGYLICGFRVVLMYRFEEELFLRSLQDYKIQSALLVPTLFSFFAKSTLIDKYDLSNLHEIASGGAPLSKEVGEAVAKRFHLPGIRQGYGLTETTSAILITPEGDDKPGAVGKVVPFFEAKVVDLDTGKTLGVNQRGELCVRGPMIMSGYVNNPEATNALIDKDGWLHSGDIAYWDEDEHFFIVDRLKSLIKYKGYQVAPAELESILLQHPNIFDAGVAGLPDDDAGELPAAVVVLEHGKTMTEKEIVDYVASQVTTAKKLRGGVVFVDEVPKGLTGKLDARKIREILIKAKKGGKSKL

Focal adhesion kinase 1 (Homo sapiens), sequence (Q05397 whole entry, looked up): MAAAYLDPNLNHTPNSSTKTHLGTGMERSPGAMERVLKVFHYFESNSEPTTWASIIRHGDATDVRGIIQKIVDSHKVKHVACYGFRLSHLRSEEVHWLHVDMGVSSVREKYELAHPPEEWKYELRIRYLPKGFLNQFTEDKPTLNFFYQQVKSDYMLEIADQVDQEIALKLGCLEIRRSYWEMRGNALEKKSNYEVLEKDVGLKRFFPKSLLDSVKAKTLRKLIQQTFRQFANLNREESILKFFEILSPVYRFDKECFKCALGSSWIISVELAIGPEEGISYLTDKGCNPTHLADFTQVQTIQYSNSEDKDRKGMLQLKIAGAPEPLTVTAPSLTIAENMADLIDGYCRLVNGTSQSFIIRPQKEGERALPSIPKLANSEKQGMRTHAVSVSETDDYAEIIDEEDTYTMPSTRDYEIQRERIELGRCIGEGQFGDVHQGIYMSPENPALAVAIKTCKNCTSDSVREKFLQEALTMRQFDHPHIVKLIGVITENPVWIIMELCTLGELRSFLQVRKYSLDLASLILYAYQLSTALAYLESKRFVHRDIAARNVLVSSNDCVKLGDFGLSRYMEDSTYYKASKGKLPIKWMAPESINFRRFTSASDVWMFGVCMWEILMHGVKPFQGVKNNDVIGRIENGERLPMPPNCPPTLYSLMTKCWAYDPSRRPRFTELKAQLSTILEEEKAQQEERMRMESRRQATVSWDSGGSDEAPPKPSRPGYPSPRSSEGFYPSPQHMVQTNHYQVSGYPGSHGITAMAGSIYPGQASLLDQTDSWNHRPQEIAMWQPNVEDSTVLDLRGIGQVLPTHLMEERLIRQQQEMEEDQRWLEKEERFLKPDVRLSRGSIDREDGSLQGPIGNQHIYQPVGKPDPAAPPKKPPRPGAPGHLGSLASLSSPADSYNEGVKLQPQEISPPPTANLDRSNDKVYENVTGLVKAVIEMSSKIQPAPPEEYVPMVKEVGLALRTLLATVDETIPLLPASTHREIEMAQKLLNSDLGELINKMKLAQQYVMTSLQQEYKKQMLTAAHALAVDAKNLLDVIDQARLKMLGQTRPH
Fibroblast growth factor 2 (Homo sapiens), sequence (P09038 whole entry, looked up): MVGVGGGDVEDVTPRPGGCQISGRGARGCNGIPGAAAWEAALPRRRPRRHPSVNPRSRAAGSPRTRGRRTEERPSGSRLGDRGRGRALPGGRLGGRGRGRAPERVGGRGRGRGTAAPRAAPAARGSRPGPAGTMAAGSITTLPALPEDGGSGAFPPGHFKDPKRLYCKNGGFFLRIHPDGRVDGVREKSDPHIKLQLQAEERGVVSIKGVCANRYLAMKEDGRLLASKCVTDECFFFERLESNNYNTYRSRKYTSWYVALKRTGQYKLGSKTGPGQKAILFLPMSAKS
Follistatin (Homo sapiens), sequence (P19883 whole entry, looked up): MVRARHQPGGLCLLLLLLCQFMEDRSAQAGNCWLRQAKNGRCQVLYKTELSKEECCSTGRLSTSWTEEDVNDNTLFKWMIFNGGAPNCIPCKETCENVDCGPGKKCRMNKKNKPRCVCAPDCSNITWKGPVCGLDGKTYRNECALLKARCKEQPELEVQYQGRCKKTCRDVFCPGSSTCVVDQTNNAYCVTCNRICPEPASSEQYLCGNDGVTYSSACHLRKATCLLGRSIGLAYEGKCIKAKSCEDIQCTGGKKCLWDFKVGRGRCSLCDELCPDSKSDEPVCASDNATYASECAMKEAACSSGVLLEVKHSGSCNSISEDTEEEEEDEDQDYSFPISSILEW

SMILES: O=C1N(CCS(=O)(=O)c2ccccc2)Cc2ccccc2[C@@H]2OC(c3ccc(OCCCO)cc3)=N[C@]12CCS(=O)(=O)c1ccccc1
- composite z-score [1]: 0.519
- composite z-score [2]: 1.27
- composite z-score [3]: 1.2
- composite z-score [4]: 0.645
- composite z-score [5]: 1.41
- composite z-score [6]: 1.7
- z-score [7]: -1.19
- composite z-score [8]: 0.783
- composite z-score [9]: 0.817
- z-score [10]: -2.08 (inactive)

SMILES: CS(=O)(=O)CCOC(=O)C1=CC(CCCO)=CC(C2CC2)N(Cc2cccc(OC(F)(F)F)c2)C=C1C(=O)OCCS(C)(=O)=O (stereo not given)
- composite z-score [1]: 1.96
- composite z-score [2]: 0.852
- composite z-score [3]: 0.386
- composite z-score [4]: 0.701
- composite z-score [5]: -0.0478
- composite z-score [6]: -0.256
- z-score [7]: 1.62
- composite z-score [8]: 0.126
- composite z-score [9]: 0.927
- z-score [10]: -1.6 (inactive)

SMILES: CC(C)C[C@@H]1NC(=O)CNC(=O)[C@@]23C(=O)N[C@@H](Cc4ccccc4)C2[C@H](C)[C@@]2(C)O[C@H]2C3/C=C/C/C=C\CNC1=O (stereo not given in full)
- composite z-score [1]: 0.678
- composite z-score [2]: 0.331
- composite z-score [3]: -0.183
- composite z-score [4]: 0.949
- composite z-score [5]: 1.08
- composite z-score [6]: 0.759
- z-score [7]: 0.036
- composite z-score [8]: 1.07
- composite z-score [9]: -0.0197
- z-score [10]: -0.14 (inactive)

SMILES: CC(C)[C@H]1NC(=O)[C@@]23C(=O)N[C@@H](Cc4ccccc4)C2[C@H](C)[C@@]2(C)O[C@H]2C3/C=C/C/C=C\CNC(=O)[C@H](Cc2ccccc2)NC1=O (stereo not given in full)
- composite z-score [1]: 0.591
- composite z-score [2]: 0.973
- composite z-score [3]: 0.117
- composite z-score [4]: 0.982
- composite z-score [5]: 1.31
- composite z-score [6]: 1.42
- z-score [7]: -0.182
- composite z-score [8]: 1.57
- composite z-score [9]: 0.489
- z-score [10]: -0.894 (inactive)

SMILES: C=C(/C(=C/C[C@@H](OC(C)=O)c1ccc(OCCO)cc1)c1cc(C(=O)OC)ccc1OC)C(C)C
- composite z-score [1]: 1.81
- composite z-score [2]: 0.999
- composite z-score [3]: 0.211
- composite z-score [4]: 0.665
- composite z-score [5]: 0.776
- composite z-score [6]: 1.11
- z-score [7]: 0.471
- composite z-score [8]: 1.36
- composite z-score [9]: 0.85
- z-score [10]: -0.6 (inactive)

SMILES: CC(C)C(=C=CC[C@@H](O)c1cccc(OCCO)c1)C[C@@H](O)c1ccccn1
- composite z-score [1]: 1.39
- composite z-score [2]: -0.0234
- composite z-score [3]: 0.0046
- composite z-score [4]: -1.15
- composite z-score [5]: 0.484
- composite z-score [6]: -0.0241
- z-score [7]: 0.386
- composite z-score [8]: 0.402
- composite z-score [9]: 0.782
- z-score [10]: 0.179 (inactive)

SMILES: CC(C)C(=C=CC[C@H](O)c1cccc(OCCO)c1)CCO
- composite z-score [1]: -0.0157
- composite z-score [2]: -0.374
- composite z-score [3]: 0.107
- composite z-score [4]: -1
- composite z-score [5]: 0.277
- composite z-score [6]: 0.138
- z-score [7]: 0.346
- composite z-score [8]: 0.67
- composite z-score [9]: 0.108
- z-score [10]: 0.371 (inactive)

SMILES: CCCCC(=C=CC[C@H](O)c1ccc(OCCO)cc1)C[C@H](O)c1cc(Cl)cc(Cl)c1O
- composite z-score [1]: 0.323
- composite z-score [2]: 0.606
- composite z-score [3]: 0.0593
- composite z-score [4]: 0.463
- composite z-score [5]: 0.906
- composite z-score [6]: 0.807
- z-score [7]: 0.62
- composite z-score [8]: 0.484
- composite z-score [9]: 0.776
- z-score [10]: -1.39 (inactive)

SMILES: CN1C(=O)C2C=CC(C(O)c3cc(C(F)(F)F)cc(C(F)(F)F)c3)N(NC(=O)OC(C)(C)C)C2C1=O (stereo not given)
- composite z-score [1]: 1.12
- composite z-score [2]: 1.2
- composite z-score [3]: 0.753
- composite z-score [4]: 0.982
- composite z-score [5]: 1.27
- composite z-score [6]: -0.396
- z-score [7]: 0.717
- composite z-score [8]: 0.369
- composite z-score [9]: 0.713
- z-score [10]: 0.75 (inactive)

SMILES: COc1ccc(C(=O)Nc2cccc(CN3C(=O)[C@]4(O[C@H](CCn5cc([C@H](O)c6ccccc6)nn5)[C@@H]([Si](C)(C)c5ccc(OC)cc5)[C@@H]4C)c4ccccc43)c2)cc1
- composite z-score [1]: 1.07
- composite z-score [2]: 0.514
- composite z-score [3]: 0.31
- composite z-score [4]: 0.242
- composite z-score [5]: 1.19
- composite z-score [6]: 0.348
- z-score [7]: 0.456
- composite z-score [8]: 0.752
- composite z-score [9]: 0.12
- z-score [10]: 0.889 (inactive)

SMILES: CC(C)N1CC=CC23O[C@@H]4/C=C\CCCOC(=O)C4[C@H]2C(=O)N(CCCCCCO)[C@@H]3C1=O (stereo not given in full)
- composite z-score [1]: 1.3
- composite z-score [2]: -0.808
- composite z-score [3]: 0.0835
- composite z-score [4]: -1.38
- composite z-score [5]: -1.04
- composite z-score [6]: -1.2
- z-score [7]: 1.49
- composite z-score [8]: -0.934
- composite z-score [9]: -0.724
- z-score [10]: -1.88 (inactive)

SMILES: [N-]=[N+]=Nc1ccccc1C[C@@]1(C(=O)O)N=C(c2ccc(OCCCO)cc2)O[C@@H]1c1ccccc1N=[N+]=[N-]
- composite z-score [1]: 2.68
- composite z-score [2]: 1.25
- composite z-score [3]: 0.968
- composite z-score [4]: 0.963
- composite z-score [5]: 0.46
- composite z-score [6]: -0.606
- z-score [7]: 0.125
- composite z-score [8]: -0.817
- composite z-score [9]: 1.44
- z-score [10]: -5.43 (inactive)

SMILES: O=C1C2C=CC(C(O)c3ccc(I)cc3)N(Nc3ccccc3)C2C(=O)N1c1ccccc1 (stereo not given)
- composite z-score [1]: 1.45
- composite z-score [2]: 1.19
- composite z-score [3]: 0.83
- composite z-score [4]: 0.907
- composite z-score [5]: 0.862
- composite z-score [6]: 0.0891
- z-score [7]: -0.0457
- composite z-score [8]: -0.358
- composite z-score [9]: 1.44
- z-score [10]: -0.102 (inactive)

SMILES: COC(=O)[C@@]1(Cc2ccc(F)cc2)[C@H]2c3cc(C(=O)N(C)C)n(Cc4c(CO)[nH]cc(C)c4=O)c3C[C@H]2CN1C(=O)c1ccccc1
- composite z-score [1]: 0.394
- composite z-score [2]: 0.453
- composite z-score [3]: 0.0551
- composite z-score [4]: -0.466
- composite z-score [5]: -0.198
- composite z-score [6]: -0.197
- z-score [7]: 0.932
- composite z-score [8]: -0.0191
- composite z-score [9]: 0.406
- z-score [10]: 0.593 (inactive)

SMILES: COc1ccc(C(O)C2C=CC3C(=O)N(c4ccccc4)C(=O)C3N2Nc2ccccc2)cc1 (stereo not given)
- composite z-score [1]: 0.85
- composite z-score [2]: 1.08
- composite z-score [3]: 0.72
- composite z-score [4]: 1.01
- composite z-score [5]: 0.955
- composite z-score [6]: 0.0088
- z-score [7]: 0.204
- composite z-score [8]: 0.817
- composite z-score [9]: 1.1
- z-score [10]: -0.182 (inactive)

SMILES: COCCOC(=O)N1C(=O)[C@@]2(c3cc(C#CCC(C(=O)OC)C(=O)OC)ccc31)[C@H](c1ccc(OCCO)cc1)N1[C@H](c3ccccc3)[C@H](c3ccccc3)OC(=O)[C@H]1[C@@H]2C(=O)Nc1nc2ccccc2s1
- composite z-score [1]: 0.572
- composite z-score [2]: 1.16
- composite z-score [3]: -0.14
- composite z-score [4]: 0.973
- composite z-score [5]: 1.24
- composite z-score [6]: 0.35
- z-score [7]: -2.17
- composite z-score [8]: 1.06
- composite z-score [9]: 0.671
- z-score [10]: -1.2 (inactive)

SMILES: COc1cc(NN2C(C(O)c3ccccc3)C=CC3C(=O)N(C)C(=O)C32)cc(OC)c1OC (stereo not given)
- composite z-score [1]: 0.981
- composite z-score [2]: 1.19
- composite z-score [3]: 0.681
- composite z-score [4]: 0.959
- composite z-score [5]: 0.756
- composite z-score [6]: 0.216
- z-score [7]: -0.109
- composite z-score [8]: 0.229
- composite z-score [9]: 1.23
- z-score [10]: -1.69 (inactive)
